Data taken from the supplement of paper PMC3334620.
The full ranking holds about 33,000 sequences; the median of “E-score (-0.5 to 0.5)” is about -0.01, and the highest 2% start at about 0.26. The sample as a whole holds a higher share of the highest values than the screen did.

The sequences below were run against Ste12 (UniProt P13574) (assay: PBM E-score (8-mer binding enrichment) (E-score (-0.5 to 0.5)); higher = stronger / more preferred TF binding). Conditions: protein concentration: 200 nM; construct: GST-DNA-binding domain.
Description: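 Universal 'all 10-mer' protein binding microarrays (Agilent AMADID 015681) probed with GST-tagged S. cerevisiae TFs (full-length or DBD) made by in vitro transcription/translation (PURExpress), about 100-200 nM. Bound TF was detected with fluorescent anti-GST. Each ungapped 8-mer (which stands for itself and its reverse complement) is scored by the PBM enrichment score (E-score), a modified Wilcoxon-Mann-Whitney statistic from -0.5 to +0.5, computed with the Universal PBM Analysis Suite. Scale: above 0.35 generally sequence-specific binding.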

UniProt P13574, sequence (P13574 whole entry, the tested form may be a part): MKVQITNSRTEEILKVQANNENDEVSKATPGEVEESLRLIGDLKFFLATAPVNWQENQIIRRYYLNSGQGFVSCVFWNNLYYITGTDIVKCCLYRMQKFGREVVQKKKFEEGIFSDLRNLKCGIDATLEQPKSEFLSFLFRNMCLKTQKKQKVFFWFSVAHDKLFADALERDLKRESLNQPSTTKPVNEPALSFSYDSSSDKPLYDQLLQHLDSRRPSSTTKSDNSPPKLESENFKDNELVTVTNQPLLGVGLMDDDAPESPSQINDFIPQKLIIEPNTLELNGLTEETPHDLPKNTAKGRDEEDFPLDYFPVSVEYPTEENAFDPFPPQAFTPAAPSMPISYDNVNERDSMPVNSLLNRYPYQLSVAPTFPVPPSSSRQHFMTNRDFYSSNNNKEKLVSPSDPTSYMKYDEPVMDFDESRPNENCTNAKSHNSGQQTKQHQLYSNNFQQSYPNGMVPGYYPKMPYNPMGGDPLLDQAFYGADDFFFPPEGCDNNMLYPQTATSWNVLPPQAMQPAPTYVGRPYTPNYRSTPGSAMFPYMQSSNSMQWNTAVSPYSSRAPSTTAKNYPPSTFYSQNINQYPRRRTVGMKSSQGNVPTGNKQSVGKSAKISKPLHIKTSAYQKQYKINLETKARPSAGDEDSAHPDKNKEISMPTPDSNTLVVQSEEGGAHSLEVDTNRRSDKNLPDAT

Sequence | PBM E-score
ATGACTAG | -0.183
AGCCAGAC | -0.132
ACATTTAG | -0.0629
GTGTTTCA | 0.489
GAGGGCCA | 0.0172
CGCATGAC | -0.0101
CCAATCCC | 0.104
ATAACAGA | 0.115
ACACAAAA | 0.26
GAGTGAAA | 0.204
ATGTATCA | 0.344
GTATTAAA | 0.166
GGAAGGGA | -0.106
GCCCCGCC | 0.33
CGCGATGC | -0.182
CCGTTACA | 0.318
CTTGAAAA | 0.157
GAAAACGA | -0.0839
CTCGCGAC | 0.0527
GCGTCTCA | 0.166
TACCTACA | -0.0205
ATACACAA | 0.283
AAGAAAAG | 0.302
ATTGAAAG | 0.0623
ATATATAC | 0.271

Sequence | PBM E-score
GGCCACCA | 0.0635
GGGAAAAC | 0.116
GATCGTGC | 0.0893
ATGTCTTA | 0.134
TTTGAAAA | 0.309
ATGAATGA | 0.192
ATAGAGCC | -0.0936
CAAAAACC | 0.128
CCAATAAA | 0.148
ACAGCCAG | -0.178
AAACAATA | 0.274
CTAACAGA | 0.153
ATCTCAAA | 0.27
ATCCGATG | 0.277
ACAAACCA | 0.00217
CACTTCAG | -0.198
GAAACAAA | 0.345
TAAAAATA | 0.318
CTCCAAAA | 0.183
AATGATAG | 0.194
CAGGTAAA | 0.248
GCCCGCCC | 0.257
CCCCCGCC | -0.0801
CCTAATGA | 0.13
GATTCATA | 0.00383

Sequence | PBM E-score
GTTATGAA | 0.221
CGCGCGCA | 0.208
GCGTAGCA | 0.0572
GCCCCACC | 0.266
CGGAAAAA | 0.343
ACCAAAAA | 0.27
ATACCAGG | 0.0311
AAAGCAAA | 0.148
AGAAACAG | 0.0492
AAAGATAT | 0.273
GATCGATA | 0.0823
AATAAAAT | 0.183
AACAAAAT | 0.11
GATTTATA | 0.182
CACCGCCC | 0.27
GTATGAAA | 0.338
GTGTGTCA | 0.321
AATTTTAA | 0.318
CTATCGCA | -0.0857
ACGCCTAA | 0.0463
AGATGGCT | -0.0505
CAGACATA | 0.0544
ATTTCATA | 0.124
TGTACTAA | 0.053
CCCGCCGA | -0.0475

Sequence | PBM E-score
TAAACTTA | 0.168
ATCCCCTC | 0.303
CTCAAGGA | -0.181
ATGTTTCG | 0.366
TACACGTA | -0.00219
TAAACGCA | -0.0738
TCCCTCCA | -0.191
GGCAATAC | 0.0406
CCATATCC | 0.0086
ATATTAAC | 0.285
CATGTTTA | 0.199
AACAGAGT | 0.173
GAAATACA | -0.00127
AACTTTCT | 0.128
ATAAAAAC | 0.134
ATTTTCAA | 0.193
CTTCCCTC | -0.0689
CATTTTAA | 0.27
AACCGCCC | 0.00313
GCCTATTA | 0.0234
ATTCGAAG | -0.0567
AAACATCC | 0.249
GAACATAA | 0.148
AGCCCCTC | -0.00471
AACAATTC | 0.124

Sequence | PBM E-score
GCCCCGAC | -0.135
AGGTTTCC | -0.0692
CGTATAAC | -0.0972
ACAAACAC | 0.266
CTTCGAAA | 0.132
ATAGATCG | 0.0199
CTTTTAAA | 0.255
CAATACAG | -0.115
CGCCGCAG | 0.0202
CTTGCGAC | -0.128
CCAAAATA | 0.21
AAGAAACA | 0.285
TTGCAAAA | 0.242
AGTTATAA | 0.133
CGGAATAC | 0.134
ATTAATGG | 0.219
AAAAACCG | 0.178
TCGTTTAA | 0.155
GCTTCCAC | -0.11
CCCCCCCG | -0.257
GGGCCCCA | -0.146
AATTTTGA | 0.145
ATGACATA | 0.222
ACGCTGCC | -0.108
ACAAAACC | 0.171

Sequence | PBM E-score
TCTTTTAA | 0.142
AGAGTCTC | -0.00303
CAACGAAA | 0.13
ACCCAGAT | 0.0125
CCCGAGTC | 0.0359
AAGGTTCT | 0.0379
ATGAAAGA | 0.184
GAAAAAAC | 0.174
AATATATG | 0.143
AAAAGTTT | 0.283
CGTTACAA | 0.314
AAGCGAGA | 0.108
ATTCGTAA | 0.166
AACGTTTA | 0.00807
GGTGAACC | -0.00551
TACGCAAA | -0.0817
CTATATAA | 0.174
ACGGAGGC | -0.187
AAAGTTTC | 0.329
CATCAAAA | 0.221
AATGAATT | 0.133
ACAAAAAC | 0.201
CAATTGAA | 0.187
CAAAAGCG | 0.14
GTGTATTA | 0.25

Sequence | PBM E-score
AACGCACT | -0.0209
ACATAGGA | -0.0111
AAGAGCTC | -0.0902
AGGAGGGG | 0.285
AAGCAGTG | 0.0293
GCTCAGCA | -0.0833
CCCATAAA | -0.0663
AAACAACA | 0.287
TAAATGAA | 0.185
AGCGATCG | 0.00873
CCCCTAGG | -0.254
GGAAATAA | 0.284
ACCATCGC | 0.0245
CGTGGTAA | -0.0665
CCCATACG | -0.123
CCATGGCG | -0.0357
GGACTAGA | -0.124
ATCTAAAT | 0.172
TATTTGCA | 0.0371
CTAACCAA | 0.186
ATTGAGAG | -0.0617
ATGGATTC | 0.186
GAAGACTA | -0.0635
GTCTGAAA | 0.314
CTAACAAA | 0.0819

Sequence | PBM E-score
AATTGAAT | 0.131
GAGGTTAA | 0.0122
AGAACAAG | 0.0467
ATTTGTAG | 0.127
CATACCAA | -0.0054
ATCCCTTG | -0.0717
GTGTTTAA | 0.155
AAACGTGA | 0.312
GAAACCGC | 0.351
AATTCATG | 0.255
AGATCGTG | 0.0231
TAACCCGA | -0.0489
TTAGGAAA | 0.292
CCCAGGGC | -0.256
CGAACGCG | 0.0317
ACCCAAAG | -0.0486
GTTCAGTA | -0.0836
ACCTCCAC | -0.0491
AGGAAAAC | -0.0394
CGCGCGCC | 0.157
CTTAGGGA | -0.316
AACAACCG | 0.0778
AAGTTACG | 0.0247
CAGCTCCC | -0.254
AACATAAG | 0.289

Sequence | PBM E-score
ACAATTAC | 0.087
GCGTTTTA | 0.352
CTGTGTCA | 0.0491
GGTTTGAA | 0.297
TAGTTTAA | 0.171
CACTATGC | -0.0894
GACTACAA | -0.102
ATCAATTC | 0.0349
TCCCAGAA | -0.0433
CCGAAAAA | 0.269
AATCGCCG | -0.0024
CCCGCGCC | 0.168
CGAAAAAC | 0.0959
CTTTAGTC | -0.0859
CCCTTCAC | -0.0106
CCTCTTGC | 0.0254
AACTGAAA | 0.422
GTAGCTAC | -0.201
AATTAAGT | 0.118
AGGCGAGA | -0.195
CACATAGA | -0.0651
CTTGGCTA | 0.0252
CCAATCGA | 0.067
CAATGTGC | -0.133
AAGTCACC | -0.0787

Sequence | PBM E-score
CAGGTCCC | -0.104
AACCACTA | -0.00019
ACCCACCA | 0.0136
ATGTTGCG | 0.139
CACGGGCG | 0.00735
CGTGATCA | -0.00817
TTATCGAA | 0.196
ATGAAACA | 0.495
AATTTCAT | 0.0623
ACTTCCCT | -0.0919
GATAAATA | 0.215
CAGTTTTC | 0.105
GCCTAAAC | -0.125
CTGGCTAA | -0.0552
CTTATTAC | 0.0999
CAACACGC | -0.247
ACCCTCCA | -0.0426
AAGTTTCG | 0.175
GAAACGAC | 0.317
GCGACCCC | 0.0725
ATTATTTA | 0.281
CCCCAAGC | 0.176
ATAGCAGA | -0.0552
AGATTAAT | 0.0881
AAATAATA | 0.257

Sequence | PBM E-score
CCTCCCCC | -0.134
CTCTTTAC | 0.0191
AGTATCAA | 0.217
ATTTATTG | 0.0911
TGTTACAA | 0.387
CCCTAGTA | 0.0343
CCGAAACC | 0.142
GAATTGAA | 0.278
AAGCTAGC | -0.242
CTGTCTCA | 0.158
CAAAATAA | 0.33
ACGAAACA | 0.327
ATAATACC | 0.161
CTAAATAA | 0.0819
AGGGAGGG | 0.305
AACCCCCG | -0.133
AGTCCATC | -0.306
AATCAACA | 0.29
GATGGGCA | -0.0542
CCATGAAA | 0.252
ATTTAAAT | 0.327
AGGGTTTA | 0.00108
CCCGCCGC | 0.31
AAATTTTA | 0.132
GAAACATA | 0.433

Sequence | PBM E-score
TAATTGAA | 0.0688
TCTTTCAA | 0.0772
TGAGGTAA | 0.128
ACGAATGA | 0.135
AAAAGTAT | 0.178
ACCAAAGA | 0.158
CACTTAAC | -0.121
AAACATAT | 0.273
CGCTCAAC | -0.108
AGGAGGGC | -0.081
CCCGAAAG | 0.00951
ACCCATCC | 0.00204
AGTTAAAT | 0.163
AAACACTA | 0.273
GAAACCAC | 0.164
TTGGAAAA | 0.177
AGGGCGGA | -0.248
CGTATCAA | 0.088
ATCAAACA | 0.27
AAGTTTTC | 0.0212
AGTTTCCA | 0.212
GTCGAAGA | -0.0112
ACGCTGTG | -0.038
AGGGCGGC | -0.0895
ACCCCACT | 0.0311

Sequence | PBM E-score
GAGTTGTA | -0.0493
CCGGCCCG | 0.00367
GGCGCTTA | 0.0142
CGGAAAAC | 0.0342
ATCATTAA | 0.298
ATTTCGAA | 0.253
AATTAGGC | 0.179
TCCGCCCA | -0.107
ATGTAACG | 0.241
AACAAAAG | 0.119
AATTTTTG | 0.321
ATTTAACA | 0.181
ATATTGCA | 0.104
GGTTGAAA | 0.292
CCCCTCCG | 0.171
ATCACCGG | -0.0135
CAATACAC | 0.0704
AAACGTTG | 0.111
CGTAGAAA | -0.0538
CCGCGCGG | 0.321
TGTTAAAA | 0.168
GAATTCTC | 0.262
CAAACATA | 0.23
AGAAACGA | 0.207
ATCATCTC | 0.0683

Sequence | PBM E-score
GAAACGCA | 0.323
ATTTTCCC | 0.173
AGCAGGTG | -0.0318
CGTTTCAG | 0.482
TTCCAAAA | 0.277
CTCTTAAG | -0.0926
AGTGTTTC | 0.332
GGATAAGA | 0.0906
CACTCGCC | -0.0182
AAGCAGAA | 0.109
ATAATTTA | 0.357
GTGATAAA | 0.131
GTTTGACA | 0.0294
AATGTTTG | 0.0124
AGGCCATA | -0.245
CGGTAAAA | 0.198
GAGATGGA | -0.167
CTATTAAA | 0.219
AAAGATAG | -0.0536
